Shown are actives, neighbours in structure and some others; about 13% of the full set was active somewhere.
HSD17B inhib = inhibitors of human HSD17B10 dehydrogenase. Q99714. recombinant HSD17B10, NADH fluorescence kinetic. Potency, µM (titrated, usually from 57.1 µM), for the others: at the top dose activity change, negative = inhibition, usual class: inhibitors. actives 7.6% (n = 75,000). AID 893;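 note: the protocol describes HADH2 (HSD17B10) and not the HSD17B4 of the title; potency is the fitted concentration of half-maximal effect; % is set by controls: 0 for no effect and ±100 for the full control effect; nearly all actives have a fitted effect of over 70% in size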
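Activity followed as NADH fluorescence increase (ex 360, em 450 nm) every 30 seconds for 4 min, using final 90 uM beta-hydroxybutyryl CoA and 1 mM NAD+. Recombinant His-tagged enzyme, 20 nM, pH 9.0 Tris buffer, 15 min compound preincubation.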
A350 fluor = compounds fluorescent in Alexa 350 spectral region. max dye-equivalent concentration, M. actives 11% (n = 59,000). Compound autofluorescence, 340/450 nm, Alexa 350 dye-equivalents; hits give high values; in the data active = max dye-equivalent concentration above about 10 nM; inconclusive = mostly about 1.1 nM to 9.6 nM
AID923 = qHTS Assay for Allosteric/Competitive Inhibitors of Caspase-1: Spectroscopic Profiling in AFC Spectral Region; compound fluorescence, AFC spectral region (405/520 nm); Potency, µM (top dose mostly 57.5 µM), for the others: at the top dose fluorescence increase, hits mostly activators; actives 1.1% (n = 75,000); note: potency is the fitted concentration of half-maximal effect; 0% is about no effect
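Titrations up to 57 uM read every 20 sec for 3 min (405/520 nm) with 50 nM caspase 1 and 5 uM Ac-WEHD-AFC, pH 7.5 HEPES buffer. Fluorescence-vs-time intercept gave baseline, scaled against on-plate AFC standard.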
HADH2 inh = HADH2 (human) dehydrogenase inhibition; Q99714; recombinant HADH2, NADH fluorescence, beta-hydroxybutyryl-CoA; Potency, µM (titrated, usually from 57.1 µM), inactives show at the highest dose activity change, negative = inhibition, usual class: inhibitors; actives 3.4% (n = 73,000); note: potency is the fitted concentration of half-maximal effect; % is set by controls: 0 for no effect and ±100 for the full control effect; nearly all actives have a fitted effect of over 60% in size
Target sequence (Q99714 whole entry, looked up, one chain of several): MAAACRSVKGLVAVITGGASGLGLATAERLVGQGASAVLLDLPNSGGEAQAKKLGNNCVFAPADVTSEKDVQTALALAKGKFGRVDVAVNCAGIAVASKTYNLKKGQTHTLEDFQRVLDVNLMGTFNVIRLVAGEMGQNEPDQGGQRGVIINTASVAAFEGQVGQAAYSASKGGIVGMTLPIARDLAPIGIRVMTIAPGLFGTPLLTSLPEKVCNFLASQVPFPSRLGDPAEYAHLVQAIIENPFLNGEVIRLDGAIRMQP
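His-tagged recombinant enzyme from E. coli, 20 nM, preincubated 15 min RT with compound; reaction started with 1 mM NAD+ and 90 uM beta-hydroxybutyryl-CoA in 100 mM Tris-HCl pH 9.0. NADH fluorescence (ex 360/em 450) read over 4 min; last-minus-first difference.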
4-MU autofl = compounds fluorescent in 4-MU spectral region. compound autofluorescence, 340/450 nm, 4-MU equivalents; hits give high values. max dye-equivalent concentration, M. actives 11% (n = 59,000). AID 589; in the data active = max dye-equivalent concentration above about 10 nM; inconclusive = mostly about 1.1 nM to 9.6 nM
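Intrinsic fluorescence at 340/450 nm (ex/em) was read after 15 min at room temperature in pH 8.0, 100 mM Tris. Each compound concentration expressed as 4-MU-equivalent concentration from a six-point 4-MU standard series on each plate.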
* = called active by the depositor; i = inactive; ? = inconclusive; / = no result shown; ! = not confirmed by another sample; [ ] = remark or other dose. Unless noted, calls come from the whole dose curve; as a rule, active = well fitted curve in the direction sought with a large enough effect; inconclusive = small, poorly fitted or top-dose-only effect, or another doubt; inactive = no such curve, though single readings can be large; an effect the other way counts as inactive or inconclusive.

SMILES	HSD17B inhib	A350 fluor	AID923	HADH2 inh	4-MU autofl
COC(=O)NC(c1cccc(C)c1)[C@]1(C(C)=O)CCOC1=O (stereo not given in full)	-11%[11.4 µM]	/	-3%[11.5 µM]	-10%[11.4 µM]	/
Cn1c(=O)c2c(nc(Oc3ccc4c(c3)OCO4)n2Cc2ccc(Cl)cc2)n(C)c1=O	7%	2.1e-08M*	1%	14%	1.7e-08M*
CC(C)(CCC(C)(C)c1ccccc1)c1ccccc1	5%[11.4 µM]	i	2%[11.5 µM]	5%[11.4 µM]	i
Clc1ccc2nc(N3CCN(c4ccccc4)CC3)sc2c1	17%	i	0%	15%	i
COC(=O)c1ccc(-c2cc(C(=O)O)c3cc4c(cc3n2)OCCO4)cc1	32µM*	6.7e-06M*	1%	-75%	4.9e-06M*
Cc1ccc2c(c1)c(C)c(C)n2CC(O)CN1CCCCC1C (stereo not given)	?	/	0%	?	/
NC(=O)c1oc2ccc(Cl)cc2c1N	32µM*	6.2e-08M*	-1%	32µM*	6.3e-08M*
CCC(CC)COC(=O)C(C#N)c1nc2ccccc2nc1N1CCOCC1 (stereo not given)	7%	i	9%	-3%	i
O=C(NCc1nc2ccccc2[nH]1)c1ccc(Cl)c(S(=O)(=O)N2CCCC2)c1	-17%	1.3e-08M*	-2%	9%	1.1e-08M*
O=C(O)c1cc(-c2ccc(-c3ccc(-c4cc(C(=O)O)c5cc(Cl)ccc5n4)cc3)cc2)nc2ccc(Cl)cc12	3.2µM*	1.7e-06M*	1%[11.5 µM]	3.2µM*	1.6e-06M*
Cc1cc2c(nc1C)CCCN2C[C@@H](O)CN1CCN(C)CC1	-9%[11.4 µM]	/	2%[11.5 µM]	-4%[11.4 µM]	/
COCCCNS(=O)(=O)c1ccc2c3c(cccc13)C(=O)S2	?	6.8e-08M*	7%	-20%	8e-08M*
CC(=O)c1c(C)nn(CC(O)Cn2c3c(c4cc(C)ccc42)CCCC3=O)c1C (stereo not given)	25µM*	9.5e-08M*	7%	?	1.1e-07M*
COCC(=O)N1CCC2(CCCN(c3ccccn3)C2)CC1	32µM*	i	3%	-23%	i
Cc1cc2c(=O)n(CC(=O)NCC(=O)N3CCN(Cc4ccccc4)CC3)cnc2s1	0%	2.5e-08M*	0%	-5%	2.8e-08M*
Cc1cc(OCc2nc(N)nc(N)c2-c2ccc(Cl)c(Cl)c2)ccc1[N+](=O)[O-]	-1%[11.4 µM]	i	-1%[11.5 µM]	10%[11.4 µM]	i
c1c2c(cc3sc(N4CCCCC4)nc13)OCO2	32µM*	i	0%	?	i
CC(=O)O[C@@H]1CC[C@]2(C)[C@H]3CC[C@]4(C)[C@H](C[C@H]5CCCC[C@@]54C(C)=O)[C@@H]3CC(=O)[C@@]2(O)C1	/	i	/	7%	i
Fc1ccc(-c2nc3n(c2-c2ccncc2)CCS3)cc1	?	/	-1%	-19%	/
Oc1ccc(-c2nc(-c3ccc(F)cc3)c(-c3ccncc3)[nH]2)cc1	32µM*	i	-3%	-8%	i
COC(=O)c1oc2ccc(OC)cc2c1N	32µM*	1.6e-08M*	4%	32µM*	1.6e-08M*
c1ccc(-c2nn3c(-c4ccncc4)nnc3s2)nc1	-17%	i	2%	10µM*	i
O=C1CC2(CCCC2)CC(=O)N1CCCCNC[C@H]1COc2ccccc2O1	-1%	/	-1%	-5%	/
CCOC(=O)CSc1ncnc2c1cnn2-c1ccc(C)cc1	25µM*	?	0%	-6%	?
Nc1ccc(O)cc1C(=O)OCC(=O)C12CC3CC(CC(C3)C1)C2	102%	3.6e-08M*	2%	12%	3.6e-08M*
SMILES	HSD17B inhib	A350 fluor	AID923	HADH2 inh	4-MU autofl
O=C(COC(=O)c1ccc(Cl)c(S(=O)(=O)N2CCCC2)c1)NC1CCCC1	12%	i	0%	18%	i
COc1ccc(-c2ccc3c(n2)CCCN3C[C@H](O)CN2CCCc3nc(C)c(C)cc32)cc1	?	/	3%[11.5 µM]	14%[11.4 µM]	/
CCCCCCCCCCCCC[N+](C)(C)Cc1ccccc1	2%	/	0%	/	/
Cc1ccc(C(=O)c2cc3c(cc2N)OCCO3)cc1	0%	/	-2%	-6%	/
Cc1ccc2c(c1)c(C)c(C)n2CC(O)Cn1nc(C)c(Br)c1C (stereo not given)	?	3e-08M*	-2%	?	2.9e-08M*
c1ccc2c(c1)CCN(c1nc3cc4c(cc3s1)OCO4)C2	?	1.7e-08M*	2%	16µM*	1.5e-08M*
COc1ccc2[nH]cc(CCNc3ccnc(-c4ccccc4C)n3)c2c1	-5%	i	5%	1%	i
Cc1noc(C)c1-c1ccc2ncnc(N(C)C)c2c1	-11%	i	5%	12%	i

Compound activity: PubChem, National Center for Advancing Translational Sciences (NCATS)
